From PubChem BioAssay AID1650 (Southern Research Specialized Biocontainment Screening …, 2009)
Entries with a potency or affinity are not part of this list. Values without a mark were called inactive. No rule for the calls is given here.

Assay: host cell cytotoxicity of antiviral hits, dose response, cytotoxicity control for West Nile virus antiviral project, secondary assay (AID 1650)
Settings: Mammalian host cell viability, cytotoxicity counter-screen; series mostly up to 10 µM; viability: at the top concentration

Structure (SMILES) | viability
CN1CCN(NC(=O)c2cc(-c3ccc(Br)s3)nc3ccccc23)CC1 | 83.9%
COc1ccc(-c2nc(CN3CCC(C(=O)NC4CCN(Cc5ccccc5)CC4)CC3)c(C)o2)cc1OC | 86% [at 20 µM]
CCOC(=O)N1CCC2(CC1)C(C#N)=C(N)OC1=C2C(=O)CCC1 | 95.4%
COc1ccc(Nc2nc3ccccc3nc2C)cc1 | 80.7%
CC1CCCN(CCCNC(=O)c2ccc3c(c2)N(Cc2ccccc2F)C(=O)c2ccccc2S3(=O)=O)C1 (stereo not given) | 85.2%
COc1ccc(/C=C2/SC(=S)N(CCC(=O)N3CCN(C)CC3)C2=O)cc1 | 83.4%
CCN1CCN(c2ccc(S(=O)(=O)N3CCCCC3)cc2NC(=O)Cc2c(Cl)cccc2Cl)CC1 | 78.9%
COc1ccc(-n2c(=S)[nH]c3cc(C(=O)NCc4cccnc4)ccc3c2=O)c(OC)c1 | 86.9% [at 20 µM]
O=C(CSc1nc2ccccc2c(=O)n1-c1ccc(F)cc1)Nc1ccc2c(c1)CCC2 | 73.5% [at 20 µM]
CC1CCCN(CCCNC(=O)c2cc3c(s2)-c2ccccc2OC3)C1 (stereo not given) | 82.8%
OCCN(CCO)CC(O)COc1ccc(C23CC4CC(CC(C4)C2)C3)cc1 (stereo not given) | 90.3%
Cc1ccc(S(=O)(=O)NCc2ccc(C(=O)NCCCN3CCC(Cc4ccccc4)CC3)cc2)cc1 | 82.9% [at 20 µM]
CN1CCN(C(=O)CCN2C(=O)/C(=C\c3ccc(Cl)cc3Cl)SC2=S)CC1 | 82.2%
CN1CCN(NC(=O)c2cc(-c3ccc(Cl)s3)nc3ccccc23)CC1 | 74% [at 20 µM]
CCN(CC)CCCNC(=O)c1sc2nc(-c3ccc(F)cc3)cn2c1C | 92.1%
Cc1ccc2nc(N(CCCN(C)C)C(=O)c3cc(-c4cccs4)nc4ccccc34)sc2c1 | 81.7%
CCN1CCN(C(=S)Nc2ccc3nc(N4CCN(CC)CC4)cc(C)c3c2)CC1 | 84.6% [at 20 µM]
COc1ccc(-c2cc3c(=O)n(CC(=O)NCc4ccccc4F)ncn3n2)cc1 | 87.8% [at 20 µM]
O=[N+]([O-])c1ccc(Cl)c(/C=N/n2c(C3CCCCC3)n[nH]c2=S)c1 | 75% [at 20 µM]
CN(C)CCCNc1ncnc2c1c(-c1ccccc1)cn2-c1ccccc1 | 74.4%

Structure (SMILES) | viability
CCc1ccc2nc(N(CCCN(C)C)C(=O)c3ccc4c(c3)OCCO4)sc2c1 | 76% [at 20 µM]
CCCN1CCN(CCCNC(=O)c2ccc3nc(N4CCC(C)CC4)sc3c2)CC1 | 84.4%
FC(F)(F)c1nnc(-c2ccccc2)nc1Sc1ccc(Cl)cc1 | 74.5% [at 20 µM]
O=C(Nc1ccc(F)cc1F)c1cc2ccccc2oc1=O | 93.6%
COc1ccccc1NC(=O)N1CCn2c(nc3ccccc32)C1 | 92.2% [at 20 µM]
CCn1nc(C)c(CN2CCC(C(=O)Nc3cccc(-c4cccc(F)c4)c3)CC2)c1C | 79.2%
CCN(CC)S(=O)(=O)c1ccc(NC(=O)CSc2nnc(-c3cccc(OC)c3)n2C)cc1 | 90% [at 20 µM]
CN(C)CCCNC(=S)N1CCN(c2nc(-c3ccccc3)cs2)CC1 | 81.2%
CCCc1nc2c(c(=O)c3ccccc3n2C)c(=O)n1C1CCCCCC1 | 76.9% [at 20 µM]
CCOC(=O)C1(Cc2ccccc2C(F)(F)F)CCN(C2CCN(C(C)C)CC2)CC1 | 72.2% [at 20 µM]
COc1ccc(CCNC(=O)COc2ccc(S(=O)(=O)NCC(C)C)cc2Cl)cc1OC | 84.8%
CN(Cc1ccccc1)c1nc(N)c([N+](=O)[O-])c(Nc2cccc(F)c2)n1 | 82.9% [at 20 µM]
CN1CCN(CCNC(=O)c2ccc3nc(-c4ccc(F)cc4)c(-c4ccc(F)cc4)nc3c2)CC1 | 86.1%
CCCN(CC(=O)Nc1cccc(Br)c1)CC(=O)Nc1ccc(F)c(F)c1F | 84.9%
O=C(CCN1C(=O)/C(=C/c2ccc(F)cc2)SC1=S)NCCc1ccc(O)cc1 | 70.4% [at 20 µM]
COc1ccc(Cl)cc1NC(=O)c1nnn(CC(=O)Nc2cc(C)cc(C)c2)c1N | 79.6% [at 20 µM]
O=C(NCCCN1CCCC1)c1ccc2c(c1)N(Cc1cccc(Cl)c1)C(=O)c1ccccc1S2=O (stereo not given) | 84.1% [at 20 µM]
CCOC(=O)N1CCC(N2C(=O)c3ccccc3C2Nc2cc(C)cc(C)c2)CC1 (stereo not given) | 84.1% [at 20 µM]
CN1/C(=C\C(=S)NC(=O)c2cccc(Br)c2)C(C)(C)c2ccccc21 | 73.9% [at 20 µM]
CCN(CC)S(=O)(=O)c1cc(C(=O)Nc2cc(Cl)ccc2N2CCN(C)CC2)ccc1Cl | 82.8%
